# Bioassay records deposited in PubChem BioAssay by National Center for Advancing Translational Sciences (NCATS).
# AMA1 RON2 block – qHTS for Inhibitors of AMA1-RON; Towards Development of Antimalarial Drug Lead: Primary Screen; 0.2% of 360,000 active; AID 720542, 2013; Potency, µM (highest dose often 58.2 µM), for inactives: at the top dose activity change, negative = inhibition, actives largely listed as inhibitors; AlphaScreen AMA1-biotinylated RON2 peptide binding;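 note: 0% = vehicle wells and -100% = peptide control; nearly all actives have a fitted effect of over 45% in size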
#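 AMA1 (3D7) with his tag at 25 nM final met compounds first, then biotinylated RON2 peptide at 25 nM; detection used donor plus acceptor beads, 10 µg/mL apiece, read by AlphaScreen after 30 min at room temperature.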
# NS1 inh – qHTS Assay for Inhibitors of Influenza NS1 Protein Function; 0.4% of 270,000 active; Potency, µM (top dose mostly 46.1 µM), inactives show top-dose activity, positive = more growth; calls by dose curve; note: actives are rising curves; nearly all actives have a fitted effect of over 50% in size
#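 Read-out: OD600 growth recovery of NS1-expressing budding yeast. Cells grown overnight at 30C in -URA glucose medium, washed, resuspended and diluted 1:100 in 2% galactose assay medium, pH 6.0. Same strain lacking NS1 served as positive control.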
# Pf growth 96h – Primary qHTS for delayed death inhibitors of the malarial parasite plastid, 96 hour incubation; Potency, µM (series often up to 28.7 µM), without a hit: at the highest dose activity change, negative = inhibition, most hits filed as inhibitors; P. falciparum luciferase reporter growth, 96 h; 6.9% of 320,000 active; note: % is set by controls: 0 for no effect and ±100 for the full control effect
#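 Readout is luminescence from an integrated firefly luciferase in P. falciparum. Red cells, 2% hematocrit and 0.05% parasitemia final, were cultured with compound through two parasite generations (96 hours) at 37 C, 5% CO2.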
# HCV inh – qHTS Assay for Inhibitors of Hepatitis C Virus (HCV) | Huh7.5.1 HCVcc-Cre infection, luciferase reporter, 44 h | Potency, µM (series often up to 41.8 µM), for the others: top-dose activity change, negative = inhibition, usual class: inhibitors | 3.4% of 340,000 active | AID 651820, 2012; note: % is set by controls: 0 for no effect and ±100 for the full control effect
#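 Infectious HCV cell culture screen: compound-treated cells (1,000/well, pre-plated 4 h) are infected with HCVcc-Cre at roughly 0.5 moi and grown 44 h. Infection is quantified by luciferase signal after 15 min substrate incubation at room temperature.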
# Pf growth 48h – Primary qHTS for delayed death inhibitors of the malarial parasite plastid, 48 hour incubation; P. falciparum luciferase growth in erythrocytes, 48 h; Potency, µM (titrated, usually from 28.7 µM), without a hit: at the top dose activity change, negative = inhibition, most hits filed as inhibitors; 5.9% of 310,000 active; AID 504832, 2011; note: % is set by controls: 0 for no effect and ±100 for the full control effect
#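 Erythrocytes infected with P. falciparum carrying an integrated firefly luciferase reporter (2% hematocrit, 0.1% parasitemia final) were exposed to compounds in RPMI 1640 with 0.5% Albumax at 37 C, 5% CO2. Growth inhibition was scored as reduced luminescence.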
# SARS PLP yeast – qHTS of Yeast-based Assay for SARS-CoV PLP; 0.19% of 330,000 active; AID 485353, 2010; Potency, µM (titrated, usually from 32.9 µM), for the others: at the top dose activity, positive = growth rescue, most hits filed as activators; S. cerevisiae expressing SARS-CoV PLpro, growth rescue; calls by dose curve; note: 0% is about no effect; nearly all actives have a fitted effect of over 55% in size
# Numbers without * were called inactive; ? = inconclusive; . = no result given; [ ] = remark or other dose. An excerpt weighted towards active compounds, which were near 12% of everything screened. Unless noted, calls come from the whole dose curve; as a rule, active = well fitted curve in the direction sought with a large enough effect; inconclusive = small, poorly fitted or top-dose-only effect, or another doubt; inactive = no such curve, though single readings can be large; an effect the other way counts as inactive or inconclusive. Potency is the fitted concentration of half-maximal effect.
SMILES,AMA1 RON2 block,NS1 inh,Pf growth 96h,HCV inh,Pf growth 48h,SARS PLP yeast
CC(NC(=O)c1ccc(OC2CCN(C(=O)c3cccnc3)CC2)cc1)C1CC1 (centres undefined),-1%,-1%,12µM*,8%,18%,-1%
CC(C)c1ccc(OCC(=O)NCc2ccccc2)cc1,-4%,-4%,8%,22%,14%,-8%
COc1ccc(/C=C/C(=O)C2(O)CCCCC2)cc1OC,-5%,.,2%,-9%,?,1%
CCC(C)(C)n1nnnc1C(c1cc2cc(OC)ccc2[nH]c1=O)N1CCc2ccccc21 (centres undefined),?,?,3%,-30%,10µM*,6%
Cc1ccc(O)c(C(=O)CC(=O)c2ccc(Cl)cc2)c1,68%,-99%,?,22µM*,?,-5%
O=C1/C(=C\c2cc3c(cc2Cl)OCO3)N2CCC1CC2,-6%,2%,5.9µM*,-10%,21%,-3%
O=C(NC(=S)NC1C2CC3CC(C2)CC1C3)c1ccccc1 (centres undefined),14%,-17%,10µM*,-21%,32%,-5%
O=C(CN1C(=O)CSc2ncccc21)Nc1cccc(Cl)c1,30%,5%,2%,0%,17µM*,-1%
COc1cc(Br)cc(CNc2ccc(F)c([N+](=O)[O-])c2)c1O,-10%,-10%,-10%,?,5%,-5%
COc1ccc(Cn2c(N)c(C(=O)NCc3ccco3)c3nc4ccccc4nc32)cc1OC,37%,?,3.7µM*,7.1µM*,?,-5%
CCCn1c(CCC(=O)O)ccc1-c1ccc(F)cc1,-2%,-31%,9.3µM*,5%,12%,-6%
O=C(CSc1nnc(CCCN2C(=O)c3cccc4cccc(c34)C2=O)n1-c1ccccc1)NCCCO,-3%,-15%,28%,24%,?,6%
O=C(COc1coc(CN2CCN(c3cccc(Cl)c3)CC2)cc1=O)NC1CCCC1,1%,.,?,?,9.3µM*,2%
COC(=O)[C@H]1C[C@@]2(O)CN(S(=O)(=O)c3ccc(C)cc3)C[C@@]2(OC(=O)NCc2ccccc2)C[C@H]1C(=O)OC,2%,.,.,.,.,.
COc1ccc(-c2ccc(-c3noc(C(C)C)n3)c(OC)n2)cc1,20%,-49%,-3%,1.6µM*,24%,-14%
CC1CCC(NC(=O)CSc2nnc(-c3cccnc3)o2)CC1 (centres undefined),14%,.,-18%,7%,10%,-6%
COc1ccc(Br)cc1CN1CCN(CCO)CC1,1%,-3%,-20%,.,12%,0%
N#C/C(=C\c1c(Oc2ccccc2F)nc2ccccn2c1=O)C(=O)NC1CCS(=O)(=O)C1 (centres undefined),-4%,-16%,9.3µM*,10%,?,0%
Cc1ccc(C(=O)N[C@@H](C)CN2C3=NC[C@H](Cc4ccccc4)N3C[C@H]2Cc2ccc(O)cc2)cc1Br,-13%,0%,1.3µM*,-8%,2.1µM*,4%
CCC(CO)(C(=O)OC1CC2CCC(C1)N2C)c1ccccc1 (centres undefined),0%,-5%,12µM*,16%,-20%,6%
COc1cc(-n2c(N)c(C(=O)NCc3ccco3)c3nc4ccccc4nc32)cc(OC)c1OC,19%,16%,13µM*,-22%,12µM*,16%
CCCCNC(=S)N1CCN(c2nc3ccccc3s2)CC1,10%,-6%,?,?,0%,-1%
COC(=O)CCC[C@H]1CC2(C[C@H](CCCO[Si](C)(C)C(C)(C)C)N1C(=O)OC(C)(C)C)OCCO2,16%,.,32%,?,?,-1%
NC(=O)c1ccc(NC(=O)CCc2nc3ccccc3s2)cc1,4%,6%,-2%,-9%,-13%,3%
Cn1nccc1C(=O)Nc1nnc(C2CC2)s1,5%,-10%,45%,16%,16%,2%
SMILES,AMA1 RON2 block,NS1 inh,Pf growth 96h,HCV inh,Pf growth 48h,SARS PLP yeast
O=C(Nc1ccnn1C1CCN(C2CCC2)CC1)c1ccccc1,-2%,-7%,12µM*,.,-3%,1%
COc1ccc2cc(C3OCCO3)c(Cl)nc2c1,7%,-5%,18%,32%,184%,-1%
C=CCSC(=C(C#N)C#N)c1cc2c([nH]1)CCCC2,-27%,-135%,.,13µM*,?,-29%
CC(C)C[C@@H]1NC(=O)[C@H](C(C)C)NC(=O)c2cc([N+](=O)[O-])cc(I)c2NCC[C@@H](C(N)=O)NC1=O,4%,?,2.1µM*,-5%,?,-14%
Cc1cccc(N2CCN(S(=O)(=O)c3cc(-c4cc(C)no4)ccc3C)CC2C)c1 (centres undefined),-9%,12%,47%,4µM*,?,6%
CCOC(=O)c1sc(NC(=O)CSc2nnnn2-c2ccccc2)nc1C,13%,4%,-22%,21%,4%,3%
O=C1NCN(c2ccccc2)C12CCN(CC1COc3ccccc3O1)CC2 (centres undefined),.,-6%,-11%,.,?,.
CCC(C)Sc1nnc(Cc2cc(=O)[nH]c(=O)[nH]2)n1-c1ccc(OC)cc1 (centres undefined),17%,4%,-6%,12%,.,-1%
Cc1ccc(NC(=O)Cn2cc(S(=O)(=O)c3ccccc3)c(=O)c3cc(F)ccc32)cc1,13%,?,2%,3%[8.37 µM],12%,-5%
CCCn1c(N)c(C(=O)CN(C)CC(=O)Nc2ccccc2C(F)(F)F)c(=O)[nH]c1=O,44%,.,?,6%,?,-6%
CCN(CC(=O)Nc1cccc(S(=O)(=O)N2CCCC2)c1)CC(=O)Nc1ccccc1OC,35%,.,9.3µM*,?,?,0%
O=C(NCc1ccco1)Nc1ccc([N+](=O)[O-])cc1,3%,-40%,69%,-3%,7%,-2%
COc1cc(C(=O)Nc2ccc(NC(=O)c3ccccc3Cl)nc2)cc(OC)c1OC,-8%,-2%,147%,?,9.3µM*,0%
Cn1c(NCc2ccco2)nc2c1c(=O)n(Cc1ccc(Br)cc1)c(=O)n2C,-1%,-50%,.,?,9.3µM*,0%
Fc1cccc(Nc2nc(-c3ccncc3)nc3ccccc23)c1,.,?,4.1µM*,?,9.3µM*,21%
CCN(CC)CCCNc1nc2ccccc2[nH]1,-5%,-8%,?,-1%,-8%,0%
CC[N+]12CCC(CC1)C(=C(c1ccccc1)c1ccccc1)C2,9%,3%,?,3%,27%,-1%
